Source: PubChem
mHtt clearance: clearance of mutant huntingtin inclusions, primary screen, imaging, HeLa Exon1htt(103Q)mCFP, confocal imaging; 47,000 tested, 0.42% active; AID 853, 2007; aggregate imaging; zero = plate's median compound well; inhibition, % at 1.5 µM;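 active means inhibition of aggregate fluorescence above about 70%, also judged a hit by eye on the cell image, limit read from the data, passing the limit was not always enough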;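 further: cells exposed to compound for three days before fixation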
ROCK2 blocker: inhibitors of human ROCK2 kinase, primary screen, biochemical, high-throughput, luminescence; Rho-associated protein kinase 2 (Homo sapiens), O75116; purified ROCK2, Kinase-Glo ATP depletion luminescence; inhibition, % at 6 µM; 60,000 tested, 0.35% active; AID 604, 2007;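 active means inhibition above the screen-wide mean inhibition plus 3 SD, cut at about 18% in these data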
SK-BR-3 tox 24h: SK-BR-3 proliferation inhibitors, primary screen, cell-based, human, 24 h. 41,000 tested, 0.47% active. viability, % at 10 µM. AID 847, 2007. SK-BR-3 viability, CellTiter-Glo ATP luminescence; stronger effect = lower value;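 active means viability at or below the median of all test compounds minus 3 SD, in both replicates if run twice, cut at about 45% in these data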
Her2 expr inh: inhibitors of Her2 protein expression, primary screen, SKBR-3 cells, AlphaScreen, 66K library; Receptor tyrosine-protein kinase erbB-2 (Homo sapiens), P04626; HER2 level % of control, % at 10 µM; SKBR-3 HER2 protein level, 18-24 h; stronger effect = lower value; 65,000 tested, 0.69% active;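 active means HER2 level under 5% of the carrier-only control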
Target sequence (P04626 whole entry, looked up): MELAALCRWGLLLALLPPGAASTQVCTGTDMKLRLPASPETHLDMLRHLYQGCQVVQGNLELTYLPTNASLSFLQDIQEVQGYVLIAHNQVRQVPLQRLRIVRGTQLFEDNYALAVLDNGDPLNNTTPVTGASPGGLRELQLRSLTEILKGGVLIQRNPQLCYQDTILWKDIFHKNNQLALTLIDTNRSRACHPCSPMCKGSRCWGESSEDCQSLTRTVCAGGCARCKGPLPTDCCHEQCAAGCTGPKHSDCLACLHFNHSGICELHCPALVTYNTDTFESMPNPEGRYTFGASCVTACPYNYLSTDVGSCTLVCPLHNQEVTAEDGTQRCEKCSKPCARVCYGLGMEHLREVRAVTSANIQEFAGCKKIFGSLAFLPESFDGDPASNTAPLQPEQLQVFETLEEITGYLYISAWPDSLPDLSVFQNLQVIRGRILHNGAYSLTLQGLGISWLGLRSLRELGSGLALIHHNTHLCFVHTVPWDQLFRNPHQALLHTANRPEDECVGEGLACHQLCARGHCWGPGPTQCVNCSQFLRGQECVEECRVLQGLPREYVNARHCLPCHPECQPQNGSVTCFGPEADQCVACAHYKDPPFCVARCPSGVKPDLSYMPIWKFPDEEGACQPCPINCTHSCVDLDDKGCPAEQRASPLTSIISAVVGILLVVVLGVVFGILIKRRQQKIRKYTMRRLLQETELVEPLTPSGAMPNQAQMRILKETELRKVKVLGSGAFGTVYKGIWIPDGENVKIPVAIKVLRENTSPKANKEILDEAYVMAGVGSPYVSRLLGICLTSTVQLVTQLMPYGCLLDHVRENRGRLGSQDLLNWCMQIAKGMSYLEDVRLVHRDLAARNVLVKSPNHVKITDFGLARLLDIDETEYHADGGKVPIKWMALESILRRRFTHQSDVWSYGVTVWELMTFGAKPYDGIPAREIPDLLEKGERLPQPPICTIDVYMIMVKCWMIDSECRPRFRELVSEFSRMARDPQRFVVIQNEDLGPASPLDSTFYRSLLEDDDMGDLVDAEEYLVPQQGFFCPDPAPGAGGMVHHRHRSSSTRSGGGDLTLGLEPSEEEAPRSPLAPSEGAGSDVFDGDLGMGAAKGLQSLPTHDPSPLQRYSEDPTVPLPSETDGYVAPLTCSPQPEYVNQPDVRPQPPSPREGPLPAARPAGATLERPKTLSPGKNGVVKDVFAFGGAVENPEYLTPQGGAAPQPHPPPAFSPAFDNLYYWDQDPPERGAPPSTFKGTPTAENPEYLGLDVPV
JNK3 inh: JNK3 kinase activity inhibitors, primary screen, biochemical, human, purified enzyme; AID 746, 2007; inhibition, % at 8 µM; Mitogen-activated protein kinase 10 (Homo sapiens), P53779; 60,000 tested, 0.61% active; HTS; in the data active means inhibition above about 17%
PKA kinase inh: inhibitors of human PKA kinase activity, primary screen, biochemical, ATP-depletion luminescence, Kemptide substrate | cAMP-dependent protein kinase catalytic subunit alpha (Homo sapiens), P17612 | 65,000 tested, 0.1% active | PKA Kemptide phosphorylation, Kinase-Glo ATP luminescence | inhibition, % at 6 µM;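 active means inhibition above the screen-wide mean inhibition plus 3 SD, cut at about 21% in these data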
Hits are given with their value; . = inactive; / = no result given. Shown are actives, neighbours in structure and some others; about 1.4% of the full set was active somewhere.

SMILES	mHtt clearance	ROCK2 blocker	SK-BR-3 tox 24h	Her2 expr inh	JNK3 inh	PKA kinase inh
Oc1cccc2ccc(Nc3ccccn3)nc12	/	.	/	-20	.	.
CCOC(=O)N1CCN(C(=O)CCSc2ccccc2)CC1	/	/	.	.	/	.
Cc1nc(NC(=O)c2ccc(Br)o2)sc1C	.	/	/	/	/	/
COc1ccc(-c2ccc(=O)n(CC(=O)N3CCN(c4ccccc4OC)CC3)n2)cc1	/	.	/	.	.	.
CC1(C)CC(=O)C=C(Nc2ccccn2)C1	/	.	.	.	.	.
N#CC(C#N)=c1ccc2c(c1)N1C3=C(CCCC3)CC3CCCCC31N=2 (configuration not stated)	.	.	.	-28	.	.
COc1cc2[nH]c(=O)n(CCC(=O)N3CCN(c4cccc(C)c4C)CC3)c(=O)c2cc1OC	.	/	4.9	-23	/	.
Clc1cccc(Cl)c1CO/N=C/c1c(-c2ccccc2)nc2n1CCS2	.	/	/	/	/	/
COc1ccc2cc3c(N)c(C(=O)NCc4ccco4)sc3nc2c1	.	20	.	.	.	.
CCOC(=O)c1ccccc1NC(=O)CSc1nnc(COc2ccccc2)n1CC	/	.	.	.	.	.
O=C(NCc1ccc2c(c1)OCO2)c1nn2cccnc2c1Cl	/	.	.	.	.	.
COc1ccc(CNC(=O)c2cnn3c(C(F)F)cc(C)nc23)cc1OC	/	.	/	.	24	.
CCc1cc(-c2[nH]ncc2-c2ccc3c(c2)OCO3)c(O)cc1O	/	.	/	-1.1	.	.
